# Test results published in PubChem BioAssay (EPA / NIEHS).
# Values joined by “and” are separate entries in the source; they are usually repeats but may differ in a detail not shown here. Equal values may be shown once. Records with an inconclusive call do not appear. Where a structure was tested more than once in an assay, its records may differ in their call. Active and inactive are the calls of the source. How the source made its calls: active means hit-call score of the fitted dose curve at least 0.9, where 1 is the maximum; inconclusive means response in the unintended direction; inactive means score below 0.9.
# Columns and labels:
# [1] = ATG_XTT_Cytotoxicity: Cytotoxicity Assessment in the Attagene TRANS-FACTORIAL HepG2 Assay (AID 2283584)
# How it was run: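 XTT readout of cell number in transfected HepG2 cells, 24 h post-dosing; DMSO serves as negative control and baseline, with activity taken as loss of viability signal.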
# [2] = biological target: Cellular tumor antigen p53 (Homo sapiens) (UniProt P04637); experiment: TOX21_p53_BLA_p2_ratio: Tox21 HCT-116 p53 Agonism Beta-lactamase Assay, Ratio, Phase 2 (AID 2283592)
# Chain of Cellular tumor antigen p53 (Homo sapiens) (P04637 whole entry, looked up): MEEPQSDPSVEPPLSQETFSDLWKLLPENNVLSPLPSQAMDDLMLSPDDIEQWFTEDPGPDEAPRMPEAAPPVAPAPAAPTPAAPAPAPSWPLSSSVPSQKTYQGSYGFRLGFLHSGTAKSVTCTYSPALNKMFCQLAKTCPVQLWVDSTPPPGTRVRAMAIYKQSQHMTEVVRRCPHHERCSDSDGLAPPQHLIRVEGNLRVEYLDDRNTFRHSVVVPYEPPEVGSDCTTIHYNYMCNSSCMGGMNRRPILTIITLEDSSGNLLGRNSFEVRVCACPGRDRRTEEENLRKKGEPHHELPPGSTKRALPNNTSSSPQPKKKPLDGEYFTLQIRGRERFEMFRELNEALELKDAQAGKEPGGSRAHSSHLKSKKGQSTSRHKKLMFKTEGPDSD
# How it was run: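 In this cell-based reporter format, HCT116 cells were dosed with chemicals delivered from DMSO by 217-fold dilution and incubated 16 h at 37C. Emission at 460 and 530 nm after 2 h CCF4-AM loading provided the ratio, fitted upward versus DMSO.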
# [3] = TOX21_p53_BLA_p3_viability: Viability Assessment in the Tox21 HCT-116 p53 Agonism Beta-lactamase Assay, Phase 3 (AID 2283593);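 further: cells exposed to compound for 16 h before reading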
# How it was run: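 Cellular ATP was quantified by CellTiter-Glo luminescence, read after 30 min at room temperature. Beforehand, HCT116 cells (4000/well) received compound 5 h post-seeding, 217-fold diluted from DMSO, then incubated 16 h at 37C.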
# [4] = biological target: Cellular tumor antigen p53 (Homo sapiens) (UniProt P04637); experiment: TOX21_p53_BLA_p3_ratio: Tox21 HCT-116 p53 Agonism Beta-lactamase Assay, Ratio, Phase 3 (AID 2283596)
# How it was run: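 HCT116 p53-bla cells (4000/well) given compound in DMSO (217-fold dilution) after 5 h, incubated 16 h at 37C. CCF4-AM substrate 2 h at room temperature; 460/530 nm emission ratio, gain fitted against DMSO.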
# [5] = TOX21_p53_BLA_p5_viability: Viability Assessment in the Tox21 HCT-116 p53 Agonism Beta-lactamase Assay, Phase 5 (AID 2283600)
# How it was run: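 Compounds, pinned from DMSO at 217-fold dilution, were left on the cells for 16 h. The viability endpoint was ATP content measured by CellTiter-Glo luminescence, where falling signal reflects cytotoxicity.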
# [6] = TOX21_p53_BLA_p4_viability: Viability Assessment in the Tox21 HCT-116 p53 Agonism Beta-lactamase Assay, Phase 4 (AID 2283597);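 further: hits lower the luminescence signal meaning cytotoxicity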
# How it was run: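 We seeded HCT116 p53 reporter cells at 4000/well and waited 5 h. We then added compounds in DMSO at a 217-fold dilution and incubated for 16 h. Viability was read as CellTiter-Glo luminescence after 30 min at RT.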
# [7] = biological target: Cellular tumor antigen p53 (Homo sapiens) (UniProt P04637); experiment: TOX21_p53_BLA_p5_ratio: Tox21 HCT-116 p53 Agonism Beta-lactamase Assay, Ratio, Phase 5 (AID 2283599)
# How it was run: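 Beta-lactamase reporter ratio (blue 460 nm over green 530 nm, 405 nm excitation) after 2 h CCF4-AM loading, in HCT-116 cells exposed 16 h at 37 C to compounds pinned at 217-fold dilution. Increases relative to DMSO baseline scored.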
# [8] = TOX21_p53_BLA_p2_viability: Viability Assessment in the Tox21 HCT-116 p53 Agonism Beta-lactamase Assay, Phase 2 (AID 2283591);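 further: compound exposure lasted 16 h at 37 °C; actives lower the ATP signal meaning cytotoxicity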
# How it was run: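 Cytotoxicity readout: CellTiter-Glo ATP luminescence, 30 min at room temperature, after the beta-lactamase read. Cells were HCT116 exposed 16 h at 37C to compounds pin-transferred at 217-fold dilution from DMSO stocks.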
structure (smiles),measurement,setting,value
CCC(C)(C)C1CCCCC1OC(C)=O (stereo not drawn),outcome,[1],inactive
same,outcome,[2],inactive
same,outcome,[3],inactive
same,outcome,[4],inactive
same,outcome,[5],inactive
CCOC(=O)c1ccccc1C(=C1C=C(Br)C(=O)C(Br)=C1)c1cc(Br)c(O)c(Br)c1,outcome,[1],inactive
same,AC50,[2],10.2 µM (active)
same,AC50,[4],10.4 µM (active)
same,AC50,[6],9.49 µM (active)
same,AC50,[7],15.2 µM (active)
same,outcome,[5],inactive
NC(=O)NNC(N)=O,outcome,[1],inactive
same,outcome,[2],inactive
same,outcome,[4],inactive
same,outcome,[6],inactive
same,outcome,[7],inactive
same,outcome,[5],inactive
NC(=O)OCC(COC(N)=O)c1ccccc1,outcome,[1],inactive
same,outcome,[2],inactive
same,outcome,[3],inactive
same,outcome,[4],inactive
same,outcome,[7],inactive
same,outcome,[5],inactive
CCC(CC)C(=O)O,outcome,[1],inactive
same,outcome,[2],inactive
same,outcome,[3],inactive
same,outcome,[5],inactive
C=CCOCC(O)CCl (stereo not drawn),outcome,[1],inactive
same,outcome,[2],inactive
same,outcome,[3],inactive
same,outcome,[7],inactive
same,outcome,[5],inactive
COc1ccc([C@@H]2CC(=O)c3c(O)cc(O[C@@H]4O[C@H](CO[C@@H]5O[C@@H](C)[C@H](O)[C@@H](O)[C@H]5O)[C@@H](O)[C@H](O)[C@H]4O)cc3O2)cc1OC,outcome,[1],inactive
same,outcome,[2],inactive
same,outcome,[4],inactive
same,outcome,[6],inactive
same,outcome,[7],inactive
same,outcome,[5],inactive
CCCCCCCCCCCCCCCCCC#N,outcome,[1],inactive
same,outcome,[2],inactive
same,outcome,[4],inactive
same,outcome,[6],inactive
same,outcome,[7],inactive
same,outcome,[5],inactive
Cc1cc(C)c(C)c(O)c1,outcome,[1],inactive
same,outcome,[2],inactive
same,outcome,[3],inactive
same,outcome,[6],inactive
same,outcome,[7],inactive
CC(=O)OCC(C)OC(C)=O (stereo not drawn),outcome,[1],inactive
same,outcome,[2],inactive
same,outcome,[4],inactive
same,outcome,[7],inactive
O=C(c1ccc(O)cc1)c1ccc(O)cc1O,outcome,[1],inactive
same,outcome,[2],inactive
same,AC50,[4],68.5 µM (active)
same,outcome,[4],inactive
same,AC50,[7],86.2 µM (active)
same,outcome,[7],inactive
Cc1ccccc1C,outcome,[1],inactive
same,outcome,[2],inactive
same,outcome,[3],inactive
same,outcome,[7],inactive
same,outcome,[5],inactive
CC=C1CC2C=CC1C2 (stereo not drawn),outcome,[1],inactive
same,outcome,[2],inactive
same,outcome,[3],inactive
same,outcome,[4],inactive
same,outcome,[6],inactive
same,outcome,[5],inactive
C=CCCCCCCCCC(=O)OCCCC,outcome,[1],inactive
same,outcome,[2],inactive
same,outcome,[3],inactive
same,outcome,[4],inactive
same,outcome,[7],inactive
same,outcome,[5],inactive
Cc1ccc2c(c1)C(=O)c1ccccc1C2=O,outcome,[1],inactive
same,outcome,[2],inactive
same,outcome,[3],inactive
same,outcome,[4],inactive
same,outcome,[7],inactive
same,outcome,[5],inactive
CC(C)=CCC[C@H](C)CCO,outcome,[1],inactive
same,outcome,[2],inactive
same,outcome,[3],inactive
same,outcome,[4],inactive
same,outcome,[6],inactive
same,outcome,[5],inactive
CC(C)c1ccc(C#N)cc1,outcome,[1],inactive
same,outcome,[2],inactive
same,outcome,[3],inactive
same,outcome,[5],inactive
c1c[nH]cn1,outcome,[1],inactive
same,outcome,[2],inactive
same,outcome,[3],inactive
same,outcome,[4],inactive
same,outcome,[7],inactive
Cc1ccc(C(C)(C)C)cc1,outcome,[1],inactive
same,outcome,[2],inactive
same,outcome,[4],inactive
same,outcome,[7],inactive
same,outcome,[5],inactive
C1=Cc2ccccc2C1,outcome,[1],inactive
same,outcome,[2],inactive
same,outcome,[3],inactive
same,outcome,[6],inactive
same,outcome,[5],inactive
C=C(C)[C@@H]1CCC2=CCC[C@@H](C)[C@]2(C)C1,outcome,[1],inactive
same,outcome,[2],inactive
same,outcome,[3],inactive
same,outcome,[6],inactive
C[C@]12C=CC(=O)C=C1CC[C@@H]1[C@@H]2[C@@H](O)C[C@@]2(C)[C@H]1CC[C@]2(O)C(=O)CO,outcome,[8],inactive
same,outcome,[2],inactive
same,outcome,[3],inactive
same,outcome,[4],inactive
same,outcome,[6],inactive
same,outcome,[5],inactive
CC(C)=CCC/C(C)=C\C#N,outcome,[8],inactive
same,outcome,[2],inactive
same,outcome,[3],inactive
same,outcome,[4],inactive
same,outcome,[7],inactive
same,outcome,[5],inactive
c1ccc2c(c1)ccc1cc3c(ccc4ccccc43)cc12,outcome,[8],inactive
same,outcome,[2],inactive
same,outcome,[4],inactive
same,outcome,[6],inactive
same,outcome,[7],inactive
same,outcome,[5],inactive
Nc1ccc(Cl)cc1Cl,outcome,[8],inactive
same,outcome,[2],inactive
same,outcome,[3],inactive
same,outcome,[4],inactive
same,outcome,[6],inactive
same,outcome,[7],inactive
O=C1OC(=O)c2cc(Oc3ccc4c(c3)C(=O)OC4=O)ccc21,outcome,[8],inactive
same,outcome,[2],inactive
same,outcome,[3],inactive
same,outcome,[4],inactive
same,outcome,[6],inactive
same,outcome,[5],inactive
N=c1ccn2c(n1)O[C@H]1[C@H](O)[C@@H](CO)O[C@H]12,outcome,[8],inactive
same,AC50,[2],1 µM (active) and 2.41 µM (active)
same,outcome,[3],inactive
same,AC50,[4],2.17 µM (active) and 3.17 µM (active)
same,outcome,[6],inactive
same,AC50,[7],2.67 µM (active) and 729 nM (active)
same,outcome,[5],inactive
Nc1ccc(N=Nc2ccccc2)c(N)n1,outcome,[8],inactive
same,AC50,[2],85.6 µM (active) and 25.8 µM (active)
same,outcome,[2],inactive
same,outcome,[3],inactive
same,AC50,[4],87.8 µM (active) and 85.8 µM (active) and 43.2 µM (active)
same,outcome,[6],inactive
same,AC50,[7],83.5 µM (active) and 85.4 µM (active)
same,outcome,[7],inactive
same,outcome,[5],inactive
C[C@]12CCC(=O)C=C1CC[C@@H]1[C@@H]2C(=O)C[C@@]2(C)[C@H]1CC[C@]2(O)C(=O)CO,outcome,[8],inactive
same,outcome,[2],inactive
same,outcome,[3],inactive
same,outcome,[4],inactive
same,outcome,[6],inactive
same,outcome,[7],inactive
same,outcome,[5],inactive
COC(=O)c1sccc1S(N)(=O)=O,outcome,[1],inactive
same,outcome,[2],inactive
same,outcome,[6],inactive
same,outcome,[7],inactive
Cc1cc(=O)n(-c2ccccc2)n1C,outcome,[8],inactive
same,outcome,[2],inactive
same,outcome,[3],inactive
same,outcome,[4],inactive
same,outcome,[6],inactive
same,outcome,[7],inactive
same,outcome,[5],inactive
O=C(O)CCCCCCCCCC(=O)O,outcome,[8],inactive
same,outcome,[2],inactive
same,outcome,[3],inactive
same,outcome,[4],inactive
same,outcome,[7],inactive
same,outcome,[5],inactive
CC(C)(Oc1ccc(C2CC2(Cl)Cl)cc1)C(=O)O (stereo not drawn),outcome,[8],inactive
same,outcome,[2],inactive
same,outcome,[3],inactive
same,outcome,[4],inactive
same,outcome,[6],inactive
same,outcome,[7],inactive
same,outcome,[5],inactive
O=C(O)c1ccccc1Nc1cccc(C(F)(F)F)c1,outcome,[8],inactive
same,AC50,[2],19.9 µM (active)
same,outcome,[2],inactive
same,outcome,[3],inactive
same,outcome,[4],inactive
same,AC50,[6],22.7 µM (active) and 23 µM (active)
same,outcome,[5],inactive
CCCCCCCCCCOC(C)=O,outcome,[1],inactive
same,outcome,[2],inactive
same,outcome,[4],inactive
same,outcome,[5],inactive
CCc1nccnc1C,outcome,[1],inactive
same,outcome,[2],inactive
same,outcome,[6],inactive
same,outcome,[5],inactive
C=CC(C)(CCC=C(C)C)OC(=O)C(C)C (stereo not drawn),outcome,[1],inactive
same,outcome,[2],inactive
same,outcome,[7],inactive
Nc1nc2ccccc2[nH]1,outcome,[8],inactive
same,outcome,[2],inactive
same,outcome,[3],inactive
same,outcome,[4],inactive
same,outcome,[6],inactive
same,outcome,[7],inactive
same,outcome,[5],inactive
C=C[Si](C)(C)O[Si](C)(C)C=C,outcome,[8],inactive
same,outcome,[2],inactive
same,outcome,[4],inactive
C[Si](C)O[Si](C)(C)O[Si](C)(C)O[Si](C)C,outcome,[1],inactive
same,outcome,[4],inactive
same,outcome,[5],inactive
CCN(Cc1cccc(S(=O)(=O)O)c1)c1ccc(C(=C2C=CC(=[N+](CC)Cc3cccc(S(=O)(=O)[O-])c3)C=C2)c2ccccc2)cc1,outcome,[1],inactive
same,outcome,[3],inactive
same,outcome,[6],inactive
C=CC(=O)OCCOC(=O)C=C,outcome,[8],inactive
same,outcome,[2],inactive
same,outcome,[3],inactive
same,outcome,[4],inactive
same,outcome,[5],inactive
CCCCC/C=C\C/C=C\CCCCCCCC(=O)OC,AC50,[8],66.2 µM (active)
same,outcome,[8],inactive
same,AC50,[2],74.7 µM (active)
same,outcome,[2],inactive
same,outcome,[3],inactive
same,outcome,[4],inactive
same,outcome,[6],inactive
same,AC50,[7],73.3 µM (active)
same,outcome,[7],inactive
same,outcome,[5],inactive
CC1=Nc2ccc3ccccc3c2C1(C)C,outcome,[8],inactive
same,outcome,[2],inactive
same,outcome,[3],inactive
same,outcome,[4],inactive
same,outcome,[7],inactive
same,outcome,[5],inactive
